Experimental data from PubChem BioAssay (NCATS).
Inconclusive results are not listed. The source made the active and inactive calls. Unless noted, calls follow the shape of the dose curve; as a rule, active = well fitted curve in the direction sought with a large enough effect; inconclusive = small, poorly fitted or top-dose-only effect, or another doubt; inactive = no such curve, though single readings can be large; an effect the other way counts as inactive or inconclusive.

Experiments:
[1] = target: Alpha-galactosidase A (Homo sapiens) (UniProt P06280); assay: Counterscreen for Glucocerebrosidase Inhibitors: qHTS Assay for Human alpha-Galactosidase at pH 4.5 (AID 992); also: 0% is about no effect
How it was run: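 Read-out is 4-methylumbelliferone fluorescence (365 nm excitation, 440 nm emission) after a pH 10 NaOH/glycine stop. Reactions held 2 nM enzyme and 80 uM substrate at pH 4.5 for 20 min at room temperature.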

[2] = target: alpha-glucosidase (Oryza sativa, rice) (UniProt Q653V4); assay: Counterscreen for Glucocerebrosidase Inhibitors: qHTS Assay for Rice alpha-Glucosidase at pH 5.0 (AID 997);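 also: 0% = full activity with enzyme and -100% = basal without enzyme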
How it was run: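 Rice alpha-glucosidase (4 nM final) with 400 uM 4-methylumbelliferyl-alpha-D-glucopyranoside in citrate buffer pH 5.0, 20 min at room temperature, stopped at pH 10; fluorescence 365/440 nm, compounds 0.7 nM–77 uM, AC50 from Hill fits.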

[3] = Validation of Assay for Modulators of Lamin A Splicing (AID 1459; active = well fitted curve in the direction sought with a large enough effect in the signal ratio; the % refers to the signal ratio;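 also: cells exposed to compound for two days before reading; 0% is about no effect; ratio rise marks activators and ratio drop marks inhibitors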)
How it was run: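 Readout: ratio of GFP (500-530 nm) to RFP (575-640 nm) total object intensity by 488 nm laser-scanning cytometry after 48 hrs. Cells were HeLa S3 clones carrying lamin A-EGFP minigene plus DsRed2 viability reporter; vehicle 0.5% DMSO final.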

[4] = target: DNA repair nuclease/redox regulator APEX1 (Homo sapiens) (UniProt P27695); assay: qHTS Validation Assay for Inhibitors of the Human Apurinic/apyrimidinic Endonuclease 1 (APE1) (AID 1705;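 also: TAMRA fluorescence gain over two minutes as APE1 cuts a quenched THF abasic duplex; % is scaled to controls: 0 for no effect and ±100 for the full control effect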)
Source text: Assay Provider: David M. Wilson, III, National Institute on Aging, NIH
Screening Center PI: Austin, C.P.
Screening Center: NIH Chemical Genomics Center [NCGC]
The apurinic/apyrimidinic endonuclease APE1 is the primary mammalian enzyme responsible for the removal of abasic (or AP) sites in DNA and functions centrally in the base excision DNA repair (BER) pathway. […] Thus, targeting APE1 could improve the efficacy of current treatment paradigms by promoting selective sensitization or protection of diseased and normal cells, respectively.
Inhibition of APE1 activity was screened by utilizing double-stranded short substrate containing tetrahydrofuran (THF) abasic site labeled with rhodamine-type fluorophore (TAMRA) at the 5'-end and with non-fluorescent Black Hole Quencher-2 (BHQ-2) at the opposing 3'-end. An increase in the fluorescence intensity due to incision of the abasic site by APE1 was used to measure the enzyme activity.
1. […]
Three uL of enzyme were dispensed to 1536-well Greiner black solid bottom plates. […] The plates were immediately transferred into ViewLux High-throughput CCD imager (Perkin-Elmer) in order to measure the reaction progress in kinetic mode (three reads every 60 seconds) using 525 nm excitation and 598 nm emission fluorescence protocol. The fluorescence intensity difference between the third and the first time points was used to compute reaction progress.

[5] = Counterscreen for APE1 Inhibitors: Fluorescent Dye Displacement Validation Assay (AID 1707);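 also: plate controls were ThO with dsDNA and no compound for no effect and ThO without dsDNA for full effect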
Source text: In order to distinguish true inhibitors of DNA-processing enzymes from promiscuous DNA-binding compounds among screening assay hits, we developed a homogeneous and miniaturized assay based on fluorescent dye displacement test as originally described by Tse and Boger (Accounts of Chemical Research (2004) 37: 61-69). The assay is based on the strong enhancement of fluorescence when Thiazole Orange (ThO) binds to double-stranded DNA: conversely, in the presence of a DNA-binding compound, Thiazole Orange is displaced from the DNA and its fluorescence is reduced.
Buffer. 50 mM Tris-HCl (pH7.5) containing 50mM NaCl, 2 mM MgCl2, and 0.01% Tween-20.
Buffer containing 250 nM ThO in columns 3 and 4 as negative control (no dsDNA).
Reaction mixture: 250 nM ThO and 50 nM dsDNA at final concentration dispensed throughout the plate: in columns 1, 2, 5-48. Column 1 is neutral (100% activity).
5''TAMRA- TC ACC FTC GTA CGA CTC
3'' AG TGG GAG CAT GCT GAG
where F denotes tetrahydrofuran. […]
Four uL of reaction mixtures were dispensed to 1536-well Greiner black solid bottom plates. Compounds (23 nL) were transferred […] in order to measure the endpoint fluorescence using 480 nm excitation and 540 nm emission fluorescence protocol.

[6] = target: Endonuclease 4 (Escherichia coli (strain K12)) (UniProt P0A6C1); assay: Counterscreen for APE1 Inhibitors: qHTS Validation Assay for Inhibitors of Endonuclease IV (AID 1708); also: % is scaled to controls: 0 for no effect and ±100 for the full control effect
How it was run: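 Cleavage of a quenched abasic-site DNA duplex (50 nM, 5'-TAMRA, 3'-BHQ-2) by 2 nM enzyme is followed as fluorescence increase. Compounds are preincubated with enzyme 15 min at room temperature before substrate addition.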

[7] = qHTS for differential inhibitors of proliferation of Plasmodium falciparum line GB4 (AID 1816);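 also: parasite growth measured after 72 h incubation; 0% = vehicle DMSO and -100% = reference inhibitor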
[8] = qHTS for differential inhibitors of proliferation of Plasmodium falciparum line 3D7 (AID 1876);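 also: parasite growth measured after three days of culture; 0% = vehicle wells and -100% = reference inhibitor wells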
[9] = qHTS for differential inhibitors of proliferation of Plasmodium falciparum line D10 (AID 1877);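 also: parasites grown with compound for 72 h before DNA staining; plate controls were vehicle wells for no effect and reference inhibitor wells for full effect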
[10] = qHTS Assay for Lipid Storage Modulators (AID 1519; calls by dose curve; also: % is scaled to controls: 0 for no effect and ±100 for the full control effect); conditions: Drosophila S3 cells, BODIPY lipid droplet/cell ratio, laser cytometry; at 25.7 µM (top of the series); cells loaded with oleic acid
How it was run: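 Cells seeded at 5,000 per well were treated with compounds over a concentration series and loaded with oleic acid (400 uM, as added). Lipid droplet fluorescence (488 nm excitation, 500-530 nm channel) was read by laser-scanning cytometry and normalized to 20 uM Triacsin C.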

Measured: activity change, negative = inhibition

Sequence of DNA repair nuclease/redox regulator APEX1 (Homo sapiens) (P27695 whole entry, looked up): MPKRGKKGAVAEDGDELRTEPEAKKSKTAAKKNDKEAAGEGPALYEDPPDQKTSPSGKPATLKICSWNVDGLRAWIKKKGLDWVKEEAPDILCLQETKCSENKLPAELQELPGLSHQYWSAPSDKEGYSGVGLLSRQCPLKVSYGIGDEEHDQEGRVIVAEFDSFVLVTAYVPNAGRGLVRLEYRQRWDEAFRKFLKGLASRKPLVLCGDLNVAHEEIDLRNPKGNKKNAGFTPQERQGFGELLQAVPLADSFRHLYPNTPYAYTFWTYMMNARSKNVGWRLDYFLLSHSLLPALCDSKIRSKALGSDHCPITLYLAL
Sequence of Alpha-galactosidase A (Homo sapiens) (P06280 whole entry, looked up): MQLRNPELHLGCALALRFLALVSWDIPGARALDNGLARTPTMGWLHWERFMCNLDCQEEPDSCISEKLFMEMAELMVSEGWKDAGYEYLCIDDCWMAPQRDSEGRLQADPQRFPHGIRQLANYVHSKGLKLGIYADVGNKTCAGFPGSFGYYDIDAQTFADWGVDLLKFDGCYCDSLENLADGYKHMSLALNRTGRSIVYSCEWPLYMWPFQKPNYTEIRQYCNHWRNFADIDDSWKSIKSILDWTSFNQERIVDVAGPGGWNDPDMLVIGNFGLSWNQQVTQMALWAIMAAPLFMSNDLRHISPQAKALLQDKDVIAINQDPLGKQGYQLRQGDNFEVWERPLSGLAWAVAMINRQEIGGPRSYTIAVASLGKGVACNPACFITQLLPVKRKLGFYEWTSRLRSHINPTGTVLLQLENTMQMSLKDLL

O=c1c2ccccc2nc2n1CCc1c-2[nH]c2ccccc12
not listed: [10]
inactive: all other assays above

C[C@H]1C[C@@H]2[C@@H]([C@@H](O)C[C@@]3(C)[C@H]2CC[C@]3(O)C(=O)CO)[C@@]2(C)C=CC(=O)C=C12
inactive: [10] -1.2%

Nc1ccc(S(=O)(=O)Nc2ncccn2)cc1
inactive: [10] 0.373%

CC[C@H](CO)Nc1nc(NCc2ccccc2)c2ncn(C(C)C)c2n1
inactive: [4] | [5] | [6]
